According to PubChem BioAssay AID1347416 (National Center for Advancing Translational Sciences (NCATS), 2020):
About 1,600 (39%) of roughly 4,100 compounds were called active. Not shown: some 25% with an inconclusive outcome. Calls follow the shape of the dose curve; as a rule, active = well fitted inhibition curve with a large enough effect; inconclusive = small, poorly fitted or top-dose-only effect; inactive = no such curve, though single readings can be large or run the other way. The list shows a part of the results.

Experiment: qHTS Validation assay for Inhibitors of Plasmodium falciparum Dd2 growth in vitro; also: nearly all actives have a fitted effect of over 70% in size
Details: P. falciparum Dd2 in RBCs, SYBR Green growth, 72 h; series mostly up to 28.7 µM
In short: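 P. falciparum Dd2-infected red blood cells (2.5% hematocrit, 0.3% parasitemia) grown 72 h at 37 °C under 5% O2 with compounds in a titration, 29 uM to 0.5 nM final. Growth read as SYBR Green-1 fluorescence after ~16 h lysis; artesunate 300 nM as positive control.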
Potency is read from the fitted curve at half-maximal effect.

SMILES | Potency
C=C(C)COc1ccc(-c2ncnc(C(F)(F)F)c2-c2ccccc2)c(O)c1 | 2.37 µM (active)
COC(=O)c1ccc(NC(=O)Nc2cccc(F)c2)cc1 | inactive
CCCc1cc(=O)oc2cc(C)cc(OC(C)C(=O)NCC(O)c3ccccc3)c12 (stereo not given) | 0.842 µM (active)
CN(C)c1ccc(CN2CCC3(C2)C(=NC2CCCC2)NC(=O)N3c2cccnc2)cc1 (stereo not given) | inactive
CC(C)c1noc(-c2cccn3c(CNC(=O)COc4ccc(F)cc4)nnc23)n1 | inactive
O=C(Nc1ccc(S(=O)(=O)NC2=NCCCCC2)cc1)c1ccco1 | inactive
Cc1noc(C)c1NC(=O)N1CCC(c2n[nH]c(=O)n2-c2ccccc2)CC1 | inactive
O=C(Cc1cccc(F)c1)N1CCC(Oc2ccccc2-c2nc(C3CC3)no2)C1 (stereo not given) | inactive
O=C(c1ccc(F)c(F)c1)N1CCC2(CC1)N(c1ccccc1)C(=O)CS2(=O)=O | inactive
CC(Oc1ccccc1)C(=O)Nc1nc(-c2ccccn2)cs1 (stereo not given) | 8.41 µM (active)
CC(=O)N1CCC([C@@H]2CN(C3CCN(CC(C)C)CC3)C[C@H]2CO)CC1 | inactive
Cc1ccc(Oc2ccc(NC(=O)c3ccco3)cc2)cc1 | 10.6 µM (active)
O=C1CC2(CCN(CC3CCCCC3)CC2)Oc2cc(Cl)ccc21 | 1.5 µM (active)
CN(C)c1cc(N2CCCC(NC(=O)NCc3ccccc3)C2)ncn1 (stereo not given) | inactive
CCNc1nc(OC)nc(Oc2ccc(=O)n(-c3ccccc3)n2)n1 | 5.96 µM (active)
CCOc1ccc(CCNC(=O)Nc2ccccc2)cc1OCC | 5.31 µM (active)
Cc1ccc(-n2cc(CNCCc3ncc(C)[nH]3)c(-c3ccc(F)cc3)n2)cc1 | 15 µM (active)
O=C(Nc1ccc(Br)cc1F)c1cc(S(=O)(=O)NC2CCCC2)ccc1F | inactive
Cc1ccccc1Nc1nc(-c2cccnc2)cs1 | 9.44 µM (active)
COc1ccc(CNC(=O)C[C@@H]2CCNC[C@@H]2Cc2cc(-c3ccccc3)on2)cc1OC | inactive
O=C(Cc1ccc(NC(=O)N2CCSc3ncccc32)cc1)NCCc1ccccc1 | inactive
COc1ccc(NC(=O)C(c2ccc(Cl)cc2)C(C)C)cn1 (stereo not given) | 1.88 µM (active)
COCCc1noc([C@@H]2CN(Cc3ccc(C)o3)C[C@H]2CO)n1 | inactive
Cc1cn2nc(C(=O)NCc3ccccn3)cc2c(=O)[nH]1 | inactive

SMILES | Potency
O=C(c1ccco1)N1CCCN(c2cc(-c3ccc(Br)cc3)[nH]n2)CC1 | inactive
CCN1CCN(Cc2ccc(NC(=O)c3ccc(C)c(NC(=O)c4c[nH]c5cc(C(F)(F)F)ccc5c4=O)c3)cc2C(F)(F)F)CC1 | 0.531 µM (active)
CCCc1noc(-c2cccn3c(CNC(=O)c4ccc(Cl)cc4)nnc23)n1 | inactive
O=C(CCSc1nc(-c2ccco2)cc(C(F)(F)F)n1)Nc1cccc(O)c1 | inactive
O=C(C1CCCCC1)N1CCN(C2CCN(Cc3cccnc3)C2=O)CC1 (stereo not given) | inactive
O=C(C[C@@H]1CCNC[C@@H]1Cc1cc(CSc2ccccc2)on1)N1CCN(c2ccccc2)CC1 | 8.41 µM (active)
Cc1ccccc1C(=O)N1CCC2(CC1)N(c1ccccc1)C(=O)CS2(=O)=O | inactive
CC(=O)c1c(C)[nH]c(C(=O)COc2ccc3ccc(=O)oc3c2)c1C | inactive
COc1ccc(CN2C(=O)C(C)N(C(=O)c3c(F)cccc3F)c3ccccc32)cc1 (stereo not given) | 7.5 µM (active)
Cc1ccc(-c2cn3cccnc3n2)cc1NC(=O)Cc1ccccc1 | inactive
CCOc1nc(N=C(N)N)nc2c(C)cccc12 | 10.6 µM (active)
COc1ccc(C(=O)/C=C/Nc2cc(C)ccn2)cc1 | inactive
Cc1cc([N+](=O)[O-])ccc1NC(=O)COc1nsnc1N1CCOCC1 | 6.68 µM (active)
Oc1cccc(C(Nc2nccs2)c2ccc3cccnc3c2O)c1 (stereo not given) | 7.5 µM (active)
COc1cc2c(cc1OC)CN(C(=O)c1ccco1)CC2 | inactive
COC(=O)c1ccc(CN2C(=O)[C@@H]3C[C@@H](O)CN3C3(CN(Cc4ccc(F)cc4)C3)C2=O)cc1 | inactive
O=c1[nH]c(C2CCCN(Cc3ccccn3)C2)nn1-c1ccc(Cl)cc1 (stereo not given) | 2.37 µM (active)
CCOC(=O)c1c(S(=O)(=O)N2CCC(C(=O)Nc3ccc(OCC)cc3)CC2)c(C)n(C)c1C | inactive
CC(=O)N1CCC(Cc2ncc(C)n2CC2CC2)C1 (stereo not given) | inactive
COC(=O)c1ccc2nc(C[C@@H]3C[C@@H](C(C)C)[C@H](CNC4CCCCC4)C=C3C)[nH]c2c1 | 8.41 µM (active)
CSc1nnc2c3c4c(sc3c(=O)n(-c3ccccc3)n12)CC(C)(C)OC4 | inactive
COc1ccc(-c2nnc(C[C@@H]3C[C@@H](C(C)C)[C@H](CN4CCC(O)CC4)C=C3C)o2)cc1 | 9.44 µM (active)
CC1=C[C@@H](CN2CCC[C@H]2CO)[C@H](C(C)C)C[C@H]1Cc1nnc(-c2ccc(N(C)C)cc2)o1 | 13.3 µM (active)
Cc1ccccc1Nc1cc(C)c2c(O)cccc2n1 | 5.31 µM (active)

SMILES | Potency
Oc1ccc(CNc2ccc(C(F)(F)F)cc2Cl)c2cccnc12 | 10.6 µM (active)
CCOc1cc(C(=O)N2CCc3c([nH]c4ccccc34)C2c2ccccc2)cc(OCC)c1OCC (stereo not given) | 7.5 µM (active)
C/C(Cl)=C/Cc1c(C)[nH]c2c(ccc3ccccc32)c1=O | 0.842 µM (active)
O=C1c2ccccc2C2=Nc3ccccc3SC(c3ccccc3F)C12 (stereo not given) | 4.73 µM (active)
CN(C)C[C@H]1C[C@@H](CO)CN(C(=O)c2ccccc2OC(F)(F)C(F)F)C1 | inactive
CC(C)(C)c1ccc(C(=O)N2CCCC(c3nc4c(nnn4Cc4cccc(F)c4)c(=O)[nH]3)C2)cc1 (stereo not given) | 16.8 µM (active)
O=c1n(-c2ccc(Cl)cc2)nc2n1CCN(Cc1cccc3ccccc13)C2 | inactive
CCN1c2cc(C(=O)Nc3ccc4c(c3)CCC4)ccc2C(=O)N2CCCCC21 (stereo not given) | inactive
N=c1ccn(CC(=O)c2ccc(-c3ccccc3)cc2)cc1 | 0.944 µM (active)
CCc1cc(=O)oc2cc(C)cc(OCC(=O)NCC(O)c3ccccc3)c12 (stereo not given) | 6.68 µM (active)
Cc1ccc(C)c2sc(N3CCN(C(=O)c4ccc([N+](=O)[O-])o4)CC3)nc12 | 4.73 µM (active)
COc1cccc(NC(=O)[C@@H]2C[C@H](c3cccc(C(F)(F)F)c3)N(Cc3cnn(C)c3)C2)c1 | inactive
C=C(C)COc1ccc(-c2n[nH]c(C)c2-c2ccccc2)c(O)c1 | 4.73 µM (active)
COc1ccc(NC(=O)CCn2ccn3nc4c(c3c2=O)CCCC4)cc1OC | inactive
Cc1ccc(C(=O)NN2C(=O)C3C4C=CC(C4)[C@@H]3C2=O)cc1 (stereo not given in full) | inactive
O=C(Nc1ccc(Cl)cc1)Nc1ccc2c(c1)N1CCN=C1S2 | 5.31 µM (active)
O=C(c1cc(NC(=O)C23CC4CC(CC(C4)C2)C3)cc(NC(=O)C23CC4CC(CC(C4)C2)C3)c1)N1CCCCC1 | 5.96 µM (active)
CNC(=O)[C@H]1C[C@H](Oc2cccnc2)CN1S(=O)(=O)Cc1ccccc1F | inactive
COc1cc(OC)c(NC2=CC(=O)C(=O)c3ccccc32)cc1Cl | 2.99 µM (active)
CCOC(=O)N1CCc2c(sc3c2c(=O)n(-c2ccccc2C(F)(F)F)c(=O)n3Cc2ccccc2C)C1 | 13.3 µM (active)
Cc1ccccc1OCC(=O)Nc1ccccc1C(=O)OCc1cc(=O)n2ccsc2n1 | inactive
Cc1cn2nc(C(=O)N3CCC(NC(=O)c4nccc5ccccc45)CC3)cc2c(=O)[nH]1 | inactive
CCOC(=O)c1[nH]c(C)c(CCC(=O)N2CCN(c3cccc(C)c3C)CC2)c1C | 1.33 µM (active)
CCc1cccc(OC2CN(C(=O)C3CCCN(CC(N)=O)C3)C2)c1 (stereo not given) | inactive

SMILES | Potency
O=C(CCc1ccccc1)N1CCc2c(nc(-c3ccc(F)cc3)[nH]c2=O)C1 | inactive
COc1ccc(-c2cc(C(=O)O)n(Cc3ccccc3)n2)cc1 | inactive
Cc1noc([C@@H]2CN(C(=O)c3cccc(C(F)(F)F)c3)C[C@H]2C(N)=O)n1 | inactive
Cc1ncc(CN2CCC(C(=O)Nc3ccc(-n4cccn4)cc3)CC2)s1 | 4.73 µM (active)
Cc1ccc(Cl)cc1NC(=O)c1cc2ccccc2cc1O | 1.5 µM (active)
OC(CN1CCN(c2ccccn2)CC1)Cn1c2ccc(Cl)cc2c2cc(Cl)ccc21 (stereo not given) | 2.99 µM (active)
COc1ccccc1N1CCN(CCCNC(=O)c2cnn(-c3cccc(Cl)c3)c2C2CCN(C(=O)OC(C)(C)C)CC2)CC1 | 2.11 µM (active)
O=C(CCS(=O)(=O)c1cc(Br)cc2c1N(C(=O)C1CC1)CC2)N1CCN(c2cccc(Cl)c2)CC1 | 13.3 µM (active)
COc1cnc(-c2ccccn2)nc1N(C)c1ccccc1 | 5.96 µM (active)
CNC(=O)[C@@H]1CN(Cc2ccc(C#N)cc2)C[C@H]1COC | inactive
COc1ccc(-c2ccccc2NC(=O)C2CCCN(Cc3c(O)cccc3OC)C2)cc1 (stereo not given) | 2.11 µM (active)
CN1c2cc(C(=O)Nc3ccc(S(N)(=O)=O)cc3)ccc2C(=O)N2CCCCC21 (stereo not given) | inactive
Cc1ccc(Cl)cc1N1CCN(Cc2cc3c(cc2O)CCC3)CC1 | 0.188 µM (active)
CCc1ccc(S(=O)(=O)c2nnn3c2nc(Nc2ccc(F)cc2)c2cc(Cl)ccc23)cc1 | 2.11 µM (active)
COc1ccc(-c2ccc3c(n2)CN(Cc2csc(C)n2)C(=O)CO3)cc1F | inactive
COc1ccc(OC)c(S(=O)(=O)Nc2ccc(O)c3ccccc23)c1 | 8.41 µM (active)
NNC(=O)CN1C(c2cccc(Cl)c2)=Nc2ccc(Br)cc2C1c1ccccc1 (stereo not given) | 2.66 µM (active)
CCCS(=O)(=O)N1C[C@@H](COC)[C@H](c2nc(C)no2)C1 | inactive
CCN(CC)CCNC(=O)c1c(O)c2cccc3c2n(c1=O)CCC3 | 10.6 µM (active)
CCCCCCCc1c(C)nc(N2CCOCC2)[nH]c1=O | 5.31 µM (active)
O=C(NNc1nc(-c2ccc(Br)cc2)cs1)c1ccco1 | 5.31 µM (active)
Cc1ccc(-n2nc3n(c2=O)CCN(C(=O)c2cccc(Cl)c2)C3)cc1 | inactive
O=C(NCc1ccccc1)N1CCC(c2nc(C3CCOCC3)no2)CC1 | inactive
